# In PubChem BioAssay (NCATS):
# Records with an inconclusive call do not appear. Activity calls are given as the source filed them. Unless noted, calls follow the shape of the dose curve; as a rule, active = well fitted curve in the direction sought with a large enough effect; inconclusive = small, poorly fitted or top-dose-only effect, or another doubt; inactive = no such curve, though single readings can be large; an effect the other way counts as inactive or inconclusive.
# Experiments:
# [1] = molecular target: ATP-dependent 6-phosphofructokinase (Trypanosoma brucei brucei) (UniProt O15648); experiment: qHTS Assay to Find Inhibitors of T. brucei phosphofructokinase: hit validation (AID 492961);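 also: luminescence reports ADP formed as PFK phosphorylates fructose-6-phosphate with ATP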
# ATP-dependent 6-phosphofructokinase (Trypanosoma brucei brucei), sequence (O15648 whole entry, looked up): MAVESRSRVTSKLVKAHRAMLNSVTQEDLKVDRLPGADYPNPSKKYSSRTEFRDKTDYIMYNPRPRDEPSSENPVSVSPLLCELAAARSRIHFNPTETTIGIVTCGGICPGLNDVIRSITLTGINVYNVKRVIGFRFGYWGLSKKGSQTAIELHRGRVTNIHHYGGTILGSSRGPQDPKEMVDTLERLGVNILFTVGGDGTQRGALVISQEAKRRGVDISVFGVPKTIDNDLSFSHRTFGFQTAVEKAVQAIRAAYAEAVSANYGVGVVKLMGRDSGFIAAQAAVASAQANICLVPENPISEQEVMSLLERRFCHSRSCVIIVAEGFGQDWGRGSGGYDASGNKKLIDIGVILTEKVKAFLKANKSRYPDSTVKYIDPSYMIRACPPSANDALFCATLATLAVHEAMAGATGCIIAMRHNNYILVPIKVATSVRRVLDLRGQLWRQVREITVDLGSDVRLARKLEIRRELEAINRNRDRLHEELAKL
# Outline: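 ADP-Glo luminescence read-out of ADP formed by 1.25 nM PFK from 0.1 mM ATP and 0.5 mM F6P (TEA pH 8.0, 45 min, RT). Compounds titrated; activity normalized to no-enzyme and full-enzyme controls.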
# [2] = molecular target: Luciferin 4-monooxygenase (Photinus pyralis) (UniProt P08659); experiment: Biochemical firefly luciferase enzyme assay for NPC (AID 624030);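 also: purified P. pyralis luciferase at 10 nM with luciferin and ATP substrate; nearly all actives have a fitted effect of over 70% in size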
# Luciferin 4-monooxygenase (Photinus pyralis), sequence (P08659 whole entry, looked up): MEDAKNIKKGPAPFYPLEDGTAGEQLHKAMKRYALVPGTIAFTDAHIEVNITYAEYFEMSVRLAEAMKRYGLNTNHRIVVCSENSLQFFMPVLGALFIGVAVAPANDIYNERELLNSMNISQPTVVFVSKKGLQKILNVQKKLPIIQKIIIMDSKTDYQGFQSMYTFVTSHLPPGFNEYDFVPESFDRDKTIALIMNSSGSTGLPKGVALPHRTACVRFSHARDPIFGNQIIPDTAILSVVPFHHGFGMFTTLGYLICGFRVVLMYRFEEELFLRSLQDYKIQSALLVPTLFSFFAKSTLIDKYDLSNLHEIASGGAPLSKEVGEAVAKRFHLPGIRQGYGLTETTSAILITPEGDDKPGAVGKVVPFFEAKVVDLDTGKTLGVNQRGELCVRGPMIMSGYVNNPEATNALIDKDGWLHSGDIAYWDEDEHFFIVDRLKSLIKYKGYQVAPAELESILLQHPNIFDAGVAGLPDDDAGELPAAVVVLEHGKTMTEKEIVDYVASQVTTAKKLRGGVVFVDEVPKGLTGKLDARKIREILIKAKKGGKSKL
# Outline: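 Direct inhibition of firefly luciferase enzyme (10 nM final, 50 mM Tris Acetate) assessed by luminescence within 5 minutes. Percent activity scaled between DMSO and PTC124 positive control, with concentration-effect curves classified by fit quality and response.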
# [3] = S16 Schwann cell viability assay (CellTiter-Glo assay) (AID 624031);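 also: native untransfected S16 rat Schwann cells; cellular ATP luminescence as a viability measure; nearly all actives have a fitted effect of over 70% in size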
# Outline: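 Concentration-effect curves come from CellTiter-Glo luminescence of S16 rat Schwann cells after 24 h compound exposure. Each reading was normalized to DMSO wells (0%) and wells without cells, and curves were ranked by r2 and response magnitude.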
# [4] = S16 Schwann cell PMP22 intronic element beta-lactamase assay (AID 624044; calls by dose curve; also: nearly all actives have a fitted effect of over 15% in size); settings: S16 rat Schwann cells, PMP22 element beta-lactamase FRET, 24 h; ratio activity, negative = inhibition: at 38.3 µM (top of the series) unless noted
# Outline: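 Rat S16 Schwann cells with beta-Lac driven by a PMP22 intronic element, compound-treated 24 h at 37 °C. LiveBLAzer FRET B/G read: 460 nm normalized to potassium clavulanate vs DMSO; 535 nm FRET as viability; concentration-effect curves classified.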
# [5] = molecular target: Cytochrome P450 2D6 (Homo sapiens) (UniProt P10635); experiment: Cytochrome P450 family 2 subfamily D member 6 (CYP2D6) small molecule antagonists: luciferase biochemical (cell-free) qHTS assay (AID 1645840; active = well fitted curve in the direction sought with a large enough effect in the repeat runs; an effect the other way counts as inactive or inconclusive; also: nearly all actives have a fitted effect of over 55% in size)
# Cytochrome P450 2D6 (Homo sapiens), sequence (P10635 whole entry, looked up): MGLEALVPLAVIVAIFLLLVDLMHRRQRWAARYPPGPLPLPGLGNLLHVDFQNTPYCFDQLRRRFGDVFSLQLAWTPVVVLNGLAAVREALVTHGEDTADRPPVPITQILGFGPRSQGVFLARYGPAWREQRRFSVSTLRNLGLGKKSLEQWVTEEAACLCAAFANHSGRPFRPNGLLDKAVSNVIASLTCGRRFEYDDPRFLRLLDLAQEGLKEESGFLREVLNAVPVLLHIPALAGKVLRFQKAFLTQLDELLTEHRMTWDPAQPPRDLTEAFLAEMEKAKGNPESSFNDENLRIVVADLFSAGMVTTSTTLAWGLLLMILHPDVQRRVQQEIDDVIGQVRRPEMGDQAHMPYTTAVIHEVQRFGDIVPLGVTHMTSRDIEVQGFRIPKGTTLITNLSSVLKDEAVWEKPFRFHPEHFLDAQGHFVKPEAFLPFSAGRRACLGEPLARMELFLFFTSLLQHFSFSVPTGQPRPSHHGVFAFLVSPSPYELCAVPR
# Outline: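 P450-Glo luminescent screen: recombinant CYP2D6 enzyme–proluciferin substrate mix preincubated with compound 10 min at room temperature, then NADPH regeneration added for 1 h at room temperature. Detection reagent added for 20 min; luciferin light read as relative luminescence units.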
# [6] = molecular target: Cytochrome P450 3A4 (Homo sapiens) (UniProt P08684); experiment: Cytochrome P450 family 3 subfamily A member 4 (CYP3A4) small molecule antagonists: luciferase qHTS assay (AID 1645841; active = well fitted curve in the direction sought with a large enough effect in the repeat runs; an effect the other way counts as inactive or inconclusive; also: nearly all actives have a fitted effect of over 45% in size)
# Cytochrome P450 3A4 (Homo sapiens), sequence (P08684 whole entry, looked up): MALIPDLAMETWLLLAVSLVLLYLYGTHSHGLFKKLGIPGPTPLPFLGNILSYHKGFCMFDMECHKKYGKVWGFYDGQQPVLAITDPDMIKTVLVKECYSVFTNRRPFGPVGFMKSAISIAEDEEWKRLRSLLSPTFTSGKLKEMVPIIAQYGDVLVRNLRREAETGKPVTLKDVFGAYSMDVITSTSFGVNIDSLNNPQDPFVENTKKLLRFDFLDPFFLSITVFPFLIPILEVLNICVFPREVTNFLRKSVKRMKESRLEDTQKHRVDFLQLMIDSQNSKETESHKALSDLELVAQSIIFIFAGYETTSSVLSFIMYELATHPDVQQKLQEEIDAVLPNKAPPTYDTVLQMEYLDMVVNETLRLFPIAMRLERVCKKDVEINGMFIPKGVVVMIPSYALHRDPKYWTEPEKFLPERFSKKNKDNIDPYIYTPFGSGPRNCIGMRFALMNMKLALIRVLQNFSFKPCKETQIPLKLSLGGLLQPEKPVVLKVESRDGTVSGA
# Outline: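 Luminescent CYP3A4 activity readout: compounds plus enzyme-substrate mix 10 min at room temperature, reaction started with NADPH regenerating system for 1 h, stopped with detection reagent, read after 20 min. Ketoconazole served as control.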
# [7] = molecular target: Cytochrome P450 2C9 (Homo sapiens) (UniProt P11712); experiment: Cytochrome P450 family 2 subfamily C member 9 (CYP2C9) small molecule antagonists: luciferase biochemical (cell-free) qHTS assay (AID 1645842; active = well fitted curve in the direction sought with a large enough effect in the repeat runs; an effect the other way counts as inactive or inconclusive; also: nearly all actives have a fitted effect of over 55% in size)
# Cytochrome P450 2C9 (Homo sapiens), sequence (P11712 whole entry, looked up): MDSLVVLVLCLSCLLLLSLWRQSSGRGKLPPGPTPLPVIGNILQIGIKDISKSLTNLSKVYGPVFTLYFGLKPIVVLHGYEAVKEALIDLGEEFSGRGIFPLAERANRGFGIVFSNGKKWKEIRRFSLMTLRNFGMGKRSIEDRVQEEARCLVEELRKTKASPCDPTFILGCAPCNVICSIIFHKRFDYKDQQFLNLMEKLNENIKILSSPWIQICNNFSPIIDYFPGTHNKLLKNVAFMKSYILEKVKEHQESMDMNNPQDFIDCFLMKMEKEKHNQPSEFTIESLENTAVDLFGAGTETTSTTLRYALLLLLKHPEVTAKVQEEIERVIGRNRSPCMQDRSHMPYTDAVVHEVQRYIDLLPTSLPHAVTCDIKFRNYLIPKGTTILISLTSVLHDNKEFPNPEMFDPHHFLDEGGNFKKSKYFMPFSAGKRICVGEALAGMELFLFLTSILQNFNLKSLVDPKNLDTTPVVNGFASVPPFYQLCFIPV
# Outline: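 Luminescence, after 20 min with luciferin detection reagent, reflected CYP2C9 turnover during a 1 h NADPH-driven reaction at 37C. Enzyme-substrate mix contained 0.4% bovine serum albumin and was preincubated with compound 10 min at room temperature.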
# [8] = qHTS profiling for inhibitors of Plasmodium falciparum proliferation (AID 504749); also: potency is read from the fitted curve at half-maximal effect; nearly all actives have a fitted effect of over 60% in size; settings: P. falciparum in erythrocytes, SYBR Green DNA, 72 h
# Outline: (§1)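 Infected RBCs, 0.3% parasitemia/2.5% Hct final; cpd 72 h, 37 C, 5% CO2; lysis buffer with saponin/triton/SYBR Green I, o/n RT dark; FI 485/535; norm. to artemisinin (0.29 uM) and DMSO.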
# 3D7 = experiment: as above; settings: P. falciparum in erythrocytes, SYBR Green DNA, 72 h; series mostly up to 28.7 µM
# Outline: as §1
# 7G8 = experiment: as above; settings: P. falciparum in erythrocytes, SYBR Green DNA, 72 h; series mostly up to 12.8 µM
# Outline: as §1
# AA1029 = experiment: as above; settings: P. falciparum in erythrocytes, SYBR Green DNA, 72 h; series mostly up to 28.7 µM
# Outline: as §1
# AS120 = experiment: as above; settings: P. falciparum in erythrocytes, SYBR Green DNA, 72 h; series mostly up to 28.7 µM
# Outline: as §1
# ATS189 = experiment: as above; settings: P. falciparum in erythrocytes, SYBR Green DNA, 72 h; series mostly up to 28.7 µM
# Outline: as §1
# ATS95 = experiment: as above; settings: P. falciparum in erythrocytes, SYBR Green DNA, 72 h; series mostly up to 28.7 µM
# Outline: as §1
# C2A = experiment: as above; settings: P. falciparum in erythrocytes, SYBR Green DNA, 72 h; series mostly up to 28.7 µM
# Outline: as §1
# CP191 = experiment: as above; settings: P. falciparum in erythrocytes, SYBR Green DNA, 72 h; series mostly up to 28.7 µM
# Outline: as §1
# CP192 = experiment: as above; settings: P. falciparum in erythrocytes, SYBR Green DNA, 72 h; series mostly up to 28.7 µM
# Outline: as §1
# CP194 = experiment: as above; settings: P. falciparum in erythrocytes, SYBR Green DNA, 72 h; series mostly up to 28.7 µM
# Outline: as §1
# CP201 = experiment: as above; settings: P. falciparum in erythrocytes, SYBR Green DNA, 72 h; series mostly up to 28.7 µM
# Outline: as §1
# CP203 = experiment: as above; settings: P. falciparum in erythrocytes, SYBR Green DNA, 72 h; series mostly up to 28.7 µM
# Outline: as §1
# CP211 = experiment: as above; settings: P. falciparum in erythrocytes, SYBR Green DNA, 72 h; series mostly up to 28.7 µM
# Outline: as §1
# CP215 = experiment: as above; settings: P. falciparum in erythrocytes, SYBR Green DNA, 72 h; series mostly up to 28.7 µM
# Outline: as §1
# CP217 = experiment: as above; settings: P. falciparum in erythrocytes, SYBR Green DNA, 72 h; series mostly up to 28.7 µM
# Outline: as §1
# CP237 = experiment: as above; settings: P. falciparum in erythrocytes, SYBR Green DNA, 72 h; series mostly up to 28.7 µM
# Outline: as §1
# CP238 = experiment: as above; settings: P. falciparum in erythrocytes, SYBR Green DNA, 72 h; series mostly up to 28.7 µM
# Outline: as §1
# CP247 = experiment: as above; settings: P. falciparum in erythrocytes, SYBR Green DNA, 72 h; series mostly up to 28.7 µM
# Outline: as §1
# CP250 = experiment: as above; settings: P. falciparum in erythrocytes, SYBR Green DNA, 72 h; series mostly up to 12.8 µM
# Outline: as §1
# CP252 = experiment: as above; settings: P. falciparum in erythrocytes, SYBR Green DNA, 72 h; series mostly up to 12.8 µM
# Outline: as §1
# CP256 = experiment: as above; settings: P. falciparum in erythrocytes, SYBR Green DNA, 72 h; series mostly up to 28.7 µM
# Outline: as §1
smiles,measurement,setting,value
O=[As]O[As]=O (stereo not given),Potency,[1],inactive
same,Potency,[2],inactive
same,Potency,[3],inactive
same,Potency,[4],inactive
same,Potency,[5],inactive
same,outcome,[6],inactive
same,Potency,[7],inactive
same,Potency,[8]; parasite line A,8.91 µM (active)
same,Potency,[8]; parasite line B,8.91 µM (active)
same,Potency,3D7,11.2 µM (active)
same,Potency,7G8,3.98 µM (active)
same,Potency,AA1029,11.2 µM (active)
same,Potency,AS120,11.2 µM (active)
same,Potency,ATS189,8.91 µM (active)
same,Potency,ATS95,10 µM (active)
same,Potency,C2A,12.6 µM (active)
same,Potency,CP191,11.2 µM (active)
same,Potency,CP192,9.53 µM (active)
same,Potency,CP194,13.5 µM (active)
same,Potency,CP201,13.5 µM (active)
same,Potency,CP203,10.7 µM (active)
same,Potency,CP211,12 µM (active)
same,Potency,CP215,13.5 µM (active)
same,Potency,CP217,7.94 µM (active)
same,Potency,CP237,11.2 µM (active)
same,Potency,CP238,8.91 µM (active)
same,Potency,CP247,7.94 µM (active)
same,Potency,CP250,7.94 µM (active)
same,Potency,CP252,12.6 µM (active)
same,Potency,CP256,8.91 µM (active)
